This is an account of results in PubChem BioAssay (NCATS).

Results filed as inconclusive are left out. The source made the active and inactive calls. Unless noted, calls come from the whole dose curve; as a rule, active = well fitted curve in the direction sought with a large enough effect; inconclusive = small, poorly fitted or top-dose-only effect, or another doubt; inactive = no such curve, though single readings can be large; an effect the other way counts as inactive or inconclusive.

In assay [1] the target is ATP-dependent DNA helicase Q1 (Homo sapiens) (UniProt P46063). In words: qHTS Validation Assay for Inhibitors of RecQ-Like Dna Helicase 1 (RECQ1) (AID 2353). Put shortly:
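50 nM RECQ1T1 preincubated 15 min with compound in Tris pH 8.0 buffer with MgCl2, DTT, Tween-20 and 2.5 ug/ml poly(dI-dC); started with 200 nM TAMRA/BHQ-2 forked duplex and 2 mM ATP. Unwinding read as fluorescence (525/598 nm), two reads 2 h apart.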

The nature of assay [2]: Cytometric Cell-Based qHTS for Inhibitors of the mTORC1 Signaling Pathway in MEF (Tsc2-/-, p53-/-) Cells (AID 2660). Note: potency is the fitted concentration of half-maximal effect. Put shortly: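 Readout: Alexa-488 phospho-rpS6 (Ser235/236) intensity divided by PI intensity, thresholded against 7.5 nM rapamycin wells and reported as % positive cells. PI cell count served as the viability measure. Compound exposure was 24 hrs at 37 degree Celsius.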
On the technique in general: qHTS replaces the single test concentration by a dilution series.

Assay [3] is described as follows: High Content Imaging Cell-Based qHTS for Inhibitors of the mTORC1 Signaling Pathway in MEF (Tsc2-/-, p53-/-) Cells (AID 2666).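 Note: percent of cells scored positive for phospho-rpS6 Ser235/236 immunostaining by imaging.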 Note: potency is the fitted concentration of half-maximal effect. Put shortly: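 Read-out: % positive cells per well, with thresholds from highest- and lowest-signal wells, based on phospho-rpS6 (Ser235/236) intensity normalized to Hoechst nuclear stain. Cells: Tsc2-/-, p53-/- MEFs carrying empty vector; compound 24 hrs, 37 degree Celsius.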

Assay [4] in a line: Cytometry Cell-Based qHTS for Inhibitors of the mTORC1 Signaling Pathway in MEF cells (AID 2668).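 Note: Tsc2-/- p53-/- mouse embryonic fibroblasts stably re-expressing wild-type Tsc2; percent cells positive for phospho-rpS6 Ser235/236 relative to propidium iodide stain; series mostly up to about 38 µM.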 The gist of the method: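 Tsc2-/-, p53-/- MEFs re-expressing WT Tsc2; cpd 24 hrs, 37 degree Celsius; PFA fix, Alexa-488 p-rpS6 (Ser235/236) Ab 2 hrs RT, PI counterstain; Acumen 488nm scan; p-S6/PI ratio → % positive cells; PI count = viability.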
A short description of assay [5]: Validation screen for small molecules that induce DNA re-replication in MCF 10A normal breast cells (AID 463097). Note: nearly all actives have a fitted effect of over 60% in size. The gist of the method: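 Image-based qHTS: normal breast cells are incubated with compound for 48 hr, stained with Hoechst, and scanned for total nuclear fluorescence. Compounds raising the fraction of nuclei with elevated DNA content count as re-replication inducers.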

Assay [6] concerns the target Ubiquitin carboxyl-terminal hydrolase 2 (Homo sapiens) (UniProt O75604). Nature of the assay: qHTS Validation Assay for Inhibitors of Ubiquitin-specific Protease USP2a Using CHOP2 as the Reporter (AID 463106). Put shortly: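 USP2 core (10nM final) was preincubated with compound for 30min at RT in 20mM Tris-HCl pH 8.0, 2mM CaCl2, 2mM beta-mercaptoethanol, 0.05% CHAPS. Ub-CHOP2 and reporter substrate (25nM each) were added, and fluorescence (Ex 485/Em 531nm) was read after 60min.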

Assay [7] concerns the target DNA polymerase III PolC-type (Bacillus subtilis (strain 168)) (UniProt P13267). Nature of the assay: qHTS Validation Assay for the Inhibitors of DNA Replication in Gram-Positive Bacteria (AID 485295).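 Note: reconstituted holoenzyme with PolC plus beta clamp SSB and primase; PicoGreen fluorescence of double-stranded DNA made on primed circular M13 template; series mostly up to about 57 µM.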 The gist of the method: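 First, compound is mixed with the reconstituted replication complex and held at room temperature. Next, circular single-stranded M13Gori with nucleotides starts synthesis. Finally, PicoGreen in EDTA halts the reaction and stains double-stranded product for fluorescence reading.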

Assay [8] concerns the target Tumor susceptibility gene 101 protein (Homo sapiens) (UniProt Q99816). Nature of the assay: qHTS Validation Assay for Iinhibitors of HIV-1 Budding by Blocking the Interaction of PTAP/TSG101 (AID 485342; calls by dose curve). Put shortly:
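Binding of a FITC-tagged PTAP-motif peptide (50 nM) to the Tsg101 binding domain (10 uM) is monitored by fluorescence polarization. Compounds are pin-delivered before peptide addition, and incubation runs 20 min at room temperature.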

Assay [9] in a line: qHTS Validation Assay to Find Inhibitors of Chronic Active B-Cell Receptor Signaling (AID 485345; active = well fitted curve in the direction sought with a large enough effect in the main read-out, with a control signal flat, not every such curve was filed as active). The gist of the method:
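TMD8 ABC-DLBCL cells with dox-inducible green luciferase–IκBα fusion and red native luciferase; compounds 46 uM–3 nM, 4 h at 37C with doxycycline in 0.5% FBS IMDM. Green/red ratio normalized to basal and 10 uM MG-132.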

In assay [10] the target is Beta-2 adrenergic receptor (Homo sapiens) (UniProt P07550). In words: qHTS validation assay of beta-arrestin-biased ligands of beta2-adrenergic receptor (AID 485366). Put shortly: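 Tango cells (recombinant beta2-AR with recombinant beta-arrestin; recruitment releases tTA driving luciferase) were treated with compounds titrated up to 46 microM for 18 hr at 37 degrees C. Luminescence gave %Activity, and concentration-response curves were curve-classified.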

A short description of assay [11]: Quantitative high throughput screen for delayed death inhibitors of the malarial parasite plastid, 96 hour incubation (AID 488745). Note: nearly all actives have a fitted effect of over 70% in size. Note: potency is the fitted concentration of half-maximal effect. The gist of the method: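 Growth of reporter-bearing P. falciparum in red cells is measured after 96 h with compound, covering two erythrocytic cycles. Luminescence from the integrated luciferase serves as the growth signal.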
The nature of assay [12]: Quantitative high throughput screen for delayed death inhibitors of the malarial parasite plastid, 48 hour incubation (AID 488752). Note: nearly all actives have a fitted effect of over 65% in size. Note: potency is the fitted concentration of half-maximal effect. Put shortly:
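One parasite generation (48 h, 37 C, 5% CO2) of luciferase-reporter P. falciparum in erythrocytes is run with test compound; decreased luminescence indicates inhibited growth.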

The target in assay [13] is Thioredoxin reductase 1, cytoplasmic (Rattus norvegicus) (UniProt O89049). Nature of the assay: qHTS Assay for Substrates of Mammalian Selenoprotein Thioredoxin Reductase 1 (TrxR1) (AID 488772).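 Note: NADPH fluorescence in the first read after selenite addition and not the 8 min delta; series mostly up to about 57 µM; a drop in NADPH fluorescence below the no-compound background marks a TrxR1 substrate.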 The gist of the method: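 Quantitative HTS in Tris-HCl buffer at pH 7.5 with EDTA and Tween-20, using rat TrxR1, 400 uM NADPH and 400 uM selenite (final). A fall in initial NADPH fluorescence relative to background marked substrate behaviour.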

For assay [14] the target is unchanged. Nature of the assay: qHTS Assay for Inhibitors of Mammalian Selenoprotein Thioredoxin Reductase 1 (TrxR1) (AID 488773).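 Note: drop in NADPH fluorescence over an 8 min run after selenite addition; series mostly up to about 57 µM; nearly all actives have a fitted effect of over 40% in size.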 Particulars: Potency: inhibition. Put shortly:
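Steps: enzyme (90 nM) plus NADPH (400 uM final), 5 min at ~22 deg C; compound added, 15 min; selenite (400 uM final) added; fluorescence followed for 8 min. Concentration-response curves derived from the normalized delta values.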

In assay [15] the target is Flap endonuclease 1 (Homo sapiens) (UniProt P39748). Nature of the assay: qHTS Validation Assay for the Inhibitors of Human Flap endonuclease 1 (FEN1) (AID 488816). Note: potency is the fitted concentration of half-maximal effect. Put shortly:
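FEN1, dispensed as a 10 nM reagent, was preincubated with pin-transferred compounds for 15 min at room temperature before substrate was added (50 nM final). Plates were read at 0 and 15 min, and a four-parameter Hill equation was fitted to the concentration-response data.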

Assay [16] concerns the target M-phase phosphoprotein 8 (Homo sapiens) (UniProt Q99549). Nature of the assay: qHTS Validation Assay for Inhibitors for MPP8 Chromodomain Interactions with Methylated Histone Tails (AID 488949).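 Note: 50 nM MPP8 with 50 nM peptide preformed then compounds added for 30 min; AlphaScreen signal from MPP8 chromodomain bound to biotinylated H3K9me3 peptide; top concentration of the series differs between compounds; nearly all actives have a fitted effect of over 55% in size.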 The gist of the method:
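50 nM MPP8 + 50 nM b-H3K9me3 peptide, PBS pH 7.4/0.01% Tween-20, 30 min RT; + cpd 30 min RT; + AlphaScreen donor/Ni-chelate acceptor beads 10 ug/mL final, 30 min dark; luminescence read.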

Assay [17] addresses Chromobox protein homolog 1 (Homo sapiens) (UniProt P83916). In words: qHTS Validation Assay for Inhibitors of HP1-beta Chromodomain Interactions with Methylated Histone Tails (AID 488953). Note: nearly all actives have a fitted effect of over 50% in size. Note: potency is the fitted concentration of half-maximal effect. The gist of the method: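 Measured as loss of AlphaScreen luminescence from streptavidin donor and nickel acceptor beads (10 ug/mL final) bridging HP1-beta and biotin-H3(1-18)K9me3, each 50 nM. Compounds met the preassembled complex for 30 min at RT.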

The target of assay [18] is Methanococcus maripaludis chaperonin (MmCpn) (UniProt Q6LX38). In words: High-Throughput Screening for Modulators of Cytosolic Chaperonin Activity: MmCpn Primary Screen (AID 488978).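 Note: 50 nM MmCpn enzyme hydrolysing 30 µM ATP at 37 °C.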 The gist of the method: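 Steps: chaperonin 50 nM final; add compound, 5 min RT; start with ATP, 30 uM final; hold 10 min at 37C; add ADP Transcreener HTRF reagent, 5 min; read ex 320, em 590 and 665 nm.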

The target of assay [19] is RecQ-like DNA helicase BLM (Homo sapiens) (UniProt P54132). In words: qHTS Validation Assay for Inhibitors of Bloom's syndrome helicase (BLM) (AID 2364). The gist of the method: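 BLM 50 nM in 25 mM Tris-HCl pH 8.0, 5 mM NaCl, 2 mM MgCl2, 1 mM DTT, 0.01% Tween-20, 2.5 ug/ml poly(dI-dC); 15 min cpd preinc, RT. Start: 200 nM forked DNA + 2 mM ATP (final). TAMRA read, 2 reads 2 h apart.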

Assay [20] has as its target ATP-dependent 6-phosphofructokinase (Trypanosoma brucei brucei) (UniProt O15648). In words: qHTS Validation Assay to Find Inhibitors of T. brucei phosphofructokinase (AID 485368). The gist of the method: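 Compounds (up to 57 uM, titration series) were pinned into substrate buffer, then 1.25 nM PFK added; after 45 min at room temperature, ADP product was quantified by ADP-Glo luminescence and concentration-response curves fitted.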

Chain of Flap endonuclease 1 (Homo sapiens) (P39748 whole entry, looked up): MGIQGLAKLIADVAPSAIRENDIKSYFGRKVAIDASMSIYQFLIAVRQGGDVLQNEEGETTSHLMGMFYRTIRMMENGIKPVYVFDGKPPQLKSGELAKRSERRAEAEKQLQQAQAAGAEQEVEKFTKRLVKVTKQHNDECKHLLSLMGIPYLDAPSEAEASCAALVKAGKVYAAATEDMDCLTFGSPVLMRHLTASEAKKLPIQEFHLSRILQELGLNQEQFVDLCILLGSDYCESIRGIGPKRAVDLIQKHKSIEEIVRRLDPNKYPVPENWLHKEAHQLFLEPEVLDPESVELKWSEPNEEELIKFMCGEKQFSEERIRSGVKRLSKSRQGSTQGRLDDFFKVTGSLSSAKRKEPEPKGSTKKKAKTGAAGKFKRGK
Chain of M-phase phosphoprotein 8 (Homo sapiens) (Q99549 whole entry, looked up): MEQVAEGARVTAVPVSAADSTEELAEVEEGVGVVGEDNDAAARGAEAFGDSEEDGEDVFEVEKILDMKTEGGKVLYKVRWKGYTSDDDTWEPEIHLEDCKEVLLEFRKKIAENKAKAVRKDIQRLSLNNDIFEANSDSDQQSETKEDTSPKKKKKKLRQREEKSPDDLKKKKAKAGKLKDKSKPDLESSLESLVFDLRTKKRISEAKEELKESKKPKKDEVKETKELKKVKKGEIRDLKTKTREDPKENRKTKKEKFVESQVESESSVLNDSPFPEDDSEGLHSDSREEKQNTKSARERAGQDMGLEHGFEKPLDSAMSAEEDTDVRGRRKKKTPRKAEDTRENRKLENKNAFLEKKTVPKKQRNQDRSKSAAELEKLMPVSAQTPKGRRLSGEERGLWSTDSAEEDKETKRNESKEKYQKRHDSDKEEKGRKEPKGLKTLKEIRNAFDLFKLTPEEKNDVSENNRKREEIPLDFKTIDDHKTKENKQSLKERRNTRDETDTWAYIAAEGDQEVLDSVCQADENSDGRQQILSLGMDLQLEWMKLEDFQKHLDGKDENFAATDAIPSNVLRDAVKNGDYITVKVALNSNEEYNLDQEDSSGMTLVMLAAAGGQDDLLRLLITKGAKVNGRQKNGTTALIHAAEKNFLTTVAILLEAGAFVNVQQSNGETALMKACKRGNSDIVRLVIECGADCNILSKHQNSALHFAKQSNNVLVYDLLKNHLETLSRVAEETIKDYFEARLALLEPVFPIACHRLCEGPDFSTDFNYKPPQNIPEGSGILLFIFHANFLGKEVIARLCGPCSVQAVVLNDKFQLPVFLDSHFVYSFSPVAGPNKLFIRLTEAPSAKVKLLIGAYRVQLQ
Chain of ATP-dependent DNA helicase Q1 (Homo sapiens) (P46063 whole entry, looked up): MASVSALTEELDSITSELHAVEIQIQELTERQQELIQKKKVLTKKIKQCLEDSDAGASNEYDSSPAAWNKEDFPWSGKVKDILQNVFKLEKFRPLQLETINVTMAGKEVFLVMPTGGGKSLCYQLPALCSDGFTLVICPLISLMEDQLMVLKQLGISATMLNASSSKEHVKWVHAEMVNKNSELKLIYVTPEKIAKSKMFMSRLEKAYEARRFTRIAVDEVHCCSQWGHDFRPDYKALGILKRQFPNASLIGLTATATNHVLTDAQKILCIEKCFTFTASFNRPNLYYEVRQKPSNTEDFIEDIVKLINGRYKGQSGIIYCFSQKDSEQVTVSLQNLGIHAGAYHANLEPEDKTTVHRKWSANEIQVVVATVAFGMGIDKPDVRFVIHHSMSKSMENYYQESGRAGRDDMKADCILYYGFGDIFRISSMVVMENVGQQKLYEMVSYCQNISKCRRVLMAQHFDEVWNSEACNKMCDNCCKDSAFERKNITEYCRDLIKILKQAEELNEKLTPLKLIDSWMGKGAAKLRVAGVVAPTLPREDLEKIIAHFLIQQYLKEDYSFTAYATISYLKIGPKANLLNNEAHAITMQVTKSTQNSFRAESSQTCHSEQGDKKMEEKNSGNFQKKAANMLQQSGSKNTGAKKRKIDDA
Chain of Methanococcus maripaludis chaperonin (MmCpn) (Q6LX38 1-543): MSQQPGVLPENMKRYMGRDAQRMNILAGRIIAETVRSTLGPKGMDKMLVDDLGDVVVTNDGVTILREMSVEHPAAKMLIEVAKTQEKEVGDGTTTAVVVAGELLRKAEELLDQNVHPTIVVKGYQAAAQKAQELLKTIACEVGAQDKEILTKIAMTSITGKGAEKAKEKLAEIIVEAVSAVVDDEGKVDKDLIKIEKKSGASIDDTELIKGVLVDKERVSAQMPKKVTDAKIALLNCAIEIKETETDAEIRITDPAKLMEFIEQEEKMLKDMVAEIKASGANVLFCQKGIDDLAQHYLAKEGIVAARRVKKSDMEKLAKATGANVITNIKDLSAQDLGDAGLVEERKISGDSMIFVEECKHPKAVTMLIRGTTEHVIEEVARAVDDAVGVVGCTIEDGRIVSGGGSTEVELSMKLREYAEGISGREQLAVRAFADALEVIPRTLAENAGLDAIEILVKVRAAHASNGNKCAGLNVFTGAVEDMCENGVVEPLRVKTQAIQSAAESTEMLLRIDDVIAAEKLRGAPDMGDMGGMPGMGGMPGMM
Chain of Tumor susceptibility gene 101 protein (Homo sapiens) (Q99816 whole entry, looked up, the tested form may be a part): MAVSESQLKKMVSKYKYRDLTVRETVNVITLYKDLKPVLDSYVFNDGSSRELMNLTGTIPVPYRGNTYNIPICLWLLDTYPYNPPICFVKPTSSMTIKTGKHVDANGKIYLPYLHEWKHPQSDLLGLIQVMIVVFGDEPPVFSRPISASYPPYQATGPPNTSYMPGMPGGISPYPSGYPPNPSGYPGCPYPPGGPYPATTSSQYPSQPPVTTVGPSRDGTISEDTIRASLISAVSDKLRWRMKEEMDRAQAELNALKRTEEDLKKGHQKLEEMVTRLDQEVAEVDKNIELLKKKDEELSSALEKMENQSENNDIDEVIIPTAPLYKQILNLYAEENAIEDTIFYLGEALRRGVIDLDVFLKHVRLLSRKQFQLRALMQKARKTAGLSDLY
Chain of Beta-2 adrenergic receptor (Homo sapiens) (P07550 whole entry, looked up): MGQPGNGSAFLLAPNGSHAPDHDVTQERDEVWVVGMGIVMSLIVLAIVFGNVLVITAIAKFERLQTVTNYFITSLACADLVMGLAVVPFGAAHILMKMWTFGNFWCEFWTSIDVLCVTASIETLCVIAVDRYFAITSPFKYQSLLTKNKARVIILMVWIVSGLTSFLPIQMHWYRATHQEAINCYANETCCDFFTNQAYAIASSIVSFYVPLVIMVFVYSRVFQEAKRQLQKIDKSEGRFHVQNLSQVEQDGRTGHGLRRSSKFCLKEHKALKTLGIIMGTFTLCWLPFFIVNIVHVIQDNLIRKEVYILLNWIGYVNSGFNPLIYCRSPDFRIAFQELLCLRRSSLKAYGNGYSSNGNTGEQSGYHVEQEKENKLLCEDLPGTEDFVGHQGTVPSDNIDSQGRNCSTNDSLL
Chain of ATP-dependent 6-phosphofructokinase (Trypanosoma brucei brucei) (O15648 whole entry, looked up): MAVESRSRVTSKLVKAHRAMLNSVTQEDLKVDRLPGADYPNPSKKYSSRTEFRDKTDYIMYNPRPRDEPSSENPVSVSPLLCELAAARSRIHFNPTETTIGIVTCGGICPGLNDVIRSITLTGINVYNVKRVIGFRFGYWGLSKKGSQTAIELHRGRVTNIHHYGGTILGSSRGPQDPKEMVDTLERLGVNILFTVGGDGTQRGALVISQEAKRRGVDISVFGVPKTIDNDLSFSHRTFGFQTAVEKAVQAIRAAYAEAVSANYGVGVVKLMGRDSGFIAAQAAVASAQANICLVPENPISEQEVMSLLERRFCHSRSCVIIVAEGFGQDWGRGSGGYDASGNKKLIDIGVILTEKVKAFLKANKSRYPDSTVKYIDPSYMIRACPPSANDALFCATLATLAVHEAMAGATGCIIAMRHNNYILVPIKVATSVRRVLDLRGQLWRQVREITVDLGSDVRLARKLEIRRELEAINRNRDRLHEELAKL
Chain of Ubiquitin carboxyl-terminal hydrolase 2 (Homo sapiens) (O75604 whole entry, looked up): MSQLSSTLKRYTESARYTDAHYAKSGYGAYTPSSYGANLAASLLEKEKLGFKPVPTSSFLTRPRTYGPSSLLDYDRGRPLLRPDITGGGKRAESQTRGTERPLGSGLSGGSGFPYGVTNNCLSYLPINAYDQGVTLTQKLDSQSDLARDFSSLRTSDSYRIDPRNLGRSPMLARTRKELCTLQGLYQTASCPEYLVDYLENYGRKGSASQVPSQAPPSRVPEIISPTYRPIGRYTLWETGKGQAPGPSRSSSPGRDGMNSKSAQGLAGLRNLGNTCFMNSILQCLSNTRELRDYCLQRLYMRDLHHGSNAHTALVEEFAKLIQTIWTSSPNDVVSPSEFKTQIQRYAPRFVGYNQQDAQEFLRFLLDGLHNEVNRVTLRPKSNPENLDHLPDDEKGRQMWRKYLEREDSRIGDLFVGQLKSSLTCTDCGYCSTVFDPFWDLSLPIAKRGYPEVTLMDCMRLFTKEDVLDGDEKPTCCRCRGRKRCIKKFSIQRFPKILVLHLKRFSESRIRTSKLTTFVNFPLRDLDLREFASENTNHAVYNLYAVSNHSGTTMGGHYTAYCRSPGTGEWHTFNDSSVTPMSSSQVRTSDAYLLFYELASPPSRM
Chain of Thioredoxin reductase 1, cytoplasmic (Rattus norvegicus) (O89049 whole entry, looked up): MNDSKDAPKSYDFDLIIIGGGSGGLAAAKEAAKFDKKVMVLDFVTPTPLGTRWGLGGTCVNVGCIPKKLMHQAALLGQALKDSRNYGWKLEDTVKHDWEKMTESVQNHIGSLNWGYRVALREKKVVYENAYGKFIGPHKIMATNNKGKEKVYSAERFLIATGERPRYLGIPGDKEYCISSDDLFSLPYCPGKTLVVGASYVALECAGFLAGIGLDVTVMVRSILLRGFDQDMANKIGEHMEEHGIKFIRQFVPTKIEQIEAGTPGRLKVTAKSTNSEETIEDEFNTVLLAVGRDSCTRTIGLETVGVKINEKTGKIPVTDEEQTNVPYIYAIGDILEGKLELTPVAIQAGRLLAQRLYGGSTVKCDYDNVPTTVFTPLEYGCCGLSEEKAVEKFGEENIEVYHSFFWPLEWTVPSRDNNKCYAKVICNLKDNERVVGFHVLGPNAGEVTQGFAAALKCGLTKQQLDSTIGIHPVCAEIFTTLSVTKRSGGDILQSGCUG

In the case of `C#CCN(C)Cc1ccccc1`, the Potency result in assay [1], in assay [2], in assay [3], in assay [4], in assay [11] and in [12] was “inactive” throughout. Further, the Potency result in [14], in assay [15], in assay [16], in assay [17] and in assay [18] was “inactive” each time. For the same compound, the call in assay [5], in [6], in assay [7], in assay [8], in assay [9] and in assay [10] was inactive. Besides, in assay [13], the result was inactive.

With `COC(=O)C1=C(C)NC(C)=C(C(=O)OC)C1c1ccccc1[N+](=O)[O-]`, the Potency result in assay [1], in assay [3], in assay [4], in assay [15] and in assay [18] was “inactive” throughout. The result in [6], in assay [7], in [8], in assay [10] and in assay [13] was inactive.

Consider `CCN(CC)CCCC(C)Nc1c2ccc(Cl)cc2nc2ccc(OC)cc12` (centres undefined), for which the compound was called inactive in [19], in [7], in [8], in assay [10] and in assay [13]. The Potency was 16.5 µM (active) in [2]; 18.5 µM (active) in assay [3]; 0.0117 µM (active) in [11]; 0.037 µM (active) in assay [12]; 15 µM (active) in assay [15]. Further, the Potency result in assay [20], in [14] and in [18] was “inactive” throughout.

In the case of `C[C@]12C[C@H](O)[C@H]3[C@@H](CCC4=CC(=O)CC[C@@]43C)[C@@H]1CC[C@@H]2C(=O)CO`, the Potency entry in [2], in [3], in assay [20], in assay [14], in assay [15] and in [16] was “inactive” throughout. Besides, the Potency result in assay [17] and in assay [18] was “inactive” in each case. The outcome in [6], in assay [7], in assay [8], in [10] and in [13] was inactive.

For the compound `CCN(CC)C(C)CN1c2ccccc2Sc2ccccc21` (centres undefined), the Potency entry in assay [2], in assay [3], in assay [4], in assay [15], in assay [16] and in assay [18] was “inactive” each time. For the same compound, the result in [6], in [7], in [8], in [9], in assay [10] and in [13] was inactive. Further, the Potency in assay [17] was 0.0299 µM (active).

Turning to `CC1=C(/C=C/C(C)=C/C=C/C(C)=C/C(=O)O)C(C)(C)CCC1`, the Potency result in [1], in assay [2], in [3], in assay [4], in [15] and in assay [16] was “inactive” throughout. In addition, the Potency result in assay [18] was “inactive”. Further, the result in assay [6], in assay [7], in assay [8], in assay [10] and in [13] was inactive.

For `CNCC(O)c1ccc(O)c(O)c1` (centres undefined), the Potency result in [1], in assay [2], in [3], in [4], in assay [20] and in [11] was “inactive” in each case. Moreover, the Potency result in assay [12], in assay [16], in assay [17] and in [18] was “inactive” each time. The compound was classed as inactive in assay [5], in assay [6], in [7], in [8] and in assay [13].
